Source: PubChem BioAssay (several laboratories)
A selection: hits, their analogues and other compounds. The true share with any hit is near 4.1%.
aSyn UTR inh – MLPCN primary screen, SNCA 5' untranslated region; alpha-synuclein 5'UTR reporter, inhibitor activity; inhibition, % (tested at 7.5 µM); 300,000 tested, 0.82% active; AID 1813; in the data active = inhibition above about 60%;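 also: H4 neuroglioblastoma cells stably carrying SNCA 5'UTR luciferase fusion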
697 NFkB inh – inhibitors of the PMA/ionomycin-induced NF-kB reporter in 697 B cells; 697 B-cell NF-kB luciferase reporter, 16 h; inhibition, % at 4 µM; 330,000 tested, 0.33% active; in the data active = inhibition above about 35%
Gli-Sufu block – blocks Gli-Sufu signaling in a luciferase reporter; Sufu-KO-LIGHT fibroblasts, Gli luciferase reporter luminescence; 340,000 tested, 0.74% active; inhibition, % at 5 µM;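 active = inhibition above about 55%, limit read from the data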
Jurkat NFkB inh – lowers PMA/ionomycin-induced NF-kB signal in Jurkat cells; PMA/ionomycin-induced NF-kB luciferase reporter, luminescence; inhibition, % at 4 µM; 330,000 tested, 0.53% active; AID 435003; in the data active = inhibition above about 50%
KLF5 inhibitor – suppresses KLF5 promoter-driven expression; DLD-1 KLF5 promoter-luciferase reporter, luminescence; inhibition, % at 5 µM; 290,000 tested, 0.23% active; AID 1700;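 active = inhibition above a per-plate limit of that plate's mean compound inhibition plus 3 SD, cut at about 60% in these data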;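 also: higher means less KLF5 promoter-driven luciferase light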
Mdm2 MdmX PPI – disrupts the human Mdm2-MdmX interaction; SaOS-2 split-luciferase Mdm2/MdmX complementation, luminescence; inhibition, % at 8 µM; 330,000 tested, 3% active;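 active = inhibition of at least 50% at 8 µM in the primary screen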
Jurkat NFkB conf – inhibitors of the PMA/ionomycin-induced NF-kB reporter in Jurkat cells, retest | shares compounds with Jurkat NFkB inh | Jurkat NF-kB luciferase, 16 h | inhibition, % at 4 µM | 2,700 tested, 27% active | AID 435020;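 active = inhibition reaching about 45% at 4 µM in either replicate, limit read from the data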
697 NFkB conf – lowers PMA/ionomycin-induced NF-kB signal in 697 B cells; shares compounds with 697 NFkB inh; 697 B-cell NF-kB luciferase, 16 h; inhibition, % at 4 µM; 2,000 tested, 35% active; in the data active = inhibition mostly above about 28%, no sharp cut-off; inactive = mostly below about 22%
Mdm2 MdmX conf – confirmation of human Mdm2/MdmX interaction inhibitors; inhibition, % at 8 µM; Mdm2-MdmX binding, luminescent assay; 10,000 tested, 55% active; shares compounds with Mdm2 MdmX PPI; AID 489028; in the data active = inhibition above about 40%
FLuc counter – full-length luciferase inhibition in Mdm2/MdmX counter-screen | shares compounds with Mdm2 MdmX PPI | SaOS-2 full-length luciferase counterscreen, luminescence | inhibition, % at 8 µM | 6,200 tested, 77% active | AID 504607;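 active = mean inhibition at 8 µM reaching about 37%, which flags the compound as non-specific, limit read from the data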;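 also: p53-null SaOS-2 cells with luciferase driven by a doxycycline-inducible promoter; compound on cells about two nights before reading with doxycycline added after day one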
Hits are given with their value; . = inactive; / = no result given.

SMILES	aSyn UTR inh	697 NFkB inh	Gli-Sufu block	Jurkat NFkB inh	KLF5 inhibitor	Mdm2 MdmX PPI	Jurkat NFkB conf	Mdm2 MdmX conf	FLuc counter	others
COC(C)(C)CCCC(C)C/C=C/C(C)=C/C(=O)OC(C)C (stereo not given)	/	.	.	.	/	.	/	/	/
CNc1ccc2nc3ccccc3[n+](C)c2c1	.	.	.	81	.	83	.	50	.
COC1C(O)C(C)OC(OC2CCC3(C)C(CCC4C3C(O)CC3(C)C(C5=CC(=O)OC5)CCC43O)C2)C1O (stereo not given)	/	/	.	/	/	/	/	/	/
C/C=C1/C[C@@H](C)[C@](O)(CO)C(=O)OCC2=CCN3CC[C@@H](OC1=O)[C@@H]23	/	.	.	.	/	.	/	/	/
C=C1C(=O)O[C@@H]2C[C@@H](C)[C@@H]3C=CC(=O)[C@@]3(C)[C@@H](OC(=O)CC(=O)O[C@H]3[C@@H]4C(=C)C(=O)O[C@@H]4C[C@@H](C)[C@@H]4C=CC(=O)[C@]43C)[C@H]12	116	104	93	93	/	97	100	100	.	697 NFkB conf=101
O=[N+]([O-])c1cnc[nH]1	.	.	.	.	/	.	/	/	/
CC12CCC(O)CC1CCC1C2CCC2(C)C(C3=CC(=O)OC3)C(O)CC12O (stereo not given)	/	/	.	/	/	/	/	/	/
C[C@]12CCC3[C@@H](CCC4=CC(=O)CC[C@@]43C=O)C1CCC2=O (stereo not given in full)	.	.	.	.	.	.	/	/	/
O=C1C2CCCC1C(N1CCCCC1)CC2 (stereo not given)	.	.	.	.	.	.	/	/	/
CC(=O)O[C@@]12CO[C@@H]1C[C@H](O)[C@@]1(C)C(=O)[C@H](O)C3=C(C)[C@@H](OC(=O)[C@H](O)[C@@H](NC(=O)c4ccccc4)c4ccccc4)C[C@@](O)([C@@H](OC(=O)c4ccccc4)C12)C3(C)C (stereo not given in full)	114	.	.	68	.	54	64	63	50
C=C1C(=O)OC2C1CCC(C)C1(O)C=CC(=O)C21C (stereo not given)	/	/	.	/	/	/	/	/	/
C=C1C(=O)O[C@H]2C[C@@H](C)[C@@H]3C=CC(=O)[C@@]3(C)C[C@H]12	.	.	61	88	/	100	63	96	53	697 NFkB conf=.
CCCC[C@@H](C)C[C@@H](C)C(=O)N(C)[C@@H](CC(C)C)C(=O)N[C@H](C(=O)N(C)[C@H](C(=O)N1C[C@@H](O)C[C@H]1C(=O)N1C(=O)C=C[C@@H]1C)C(C)C)C(C)OC(C)=O (stereo not given in full)	/	.	.	91	/	95	93	97	55
CC(=O)O[C@H]1[C@H]2O[C@]23[C@@H]2CC[C@]4(O)C[C@@H](O)CC[C@]4(C)C2CC[C@]3(C)[C@H]1c1ccc(=O)oc1 (stereo not given in full)	/	71	.	96	/	85	91	64	48	697 NFkB conf=85
CC(=O)O[C@H]1C(=O)[C@@]2(C)C([C@H](OC(=O)c3ccccc3)[C@]3(O)C[C@H](O)C(C)=C1C3(C)C)[C@]1(OC(C)=O)CO[C@@H]1C[C@H]2O (stereo not given in full)	.	.	.	.	.	.	/	/	/
CC(=O)OC1CCC2(C)C3CCC4(C)C(OC(C)=O)CCC4C3C(C)C2(O)C1 (stereo not given)	/	/	.	/	/	/	/	/	/
CN(C)C(=O)O/N=C(\N)COc1ccc(C(C)(C)C)cc1	.	.	.	60	.	98	.	96	57
CCOC(=O)C(O)(c1ccc(N(C)C(=O)COc2ccccc2)cc1)C(F)(F)F (stereo not given)	.	.	.	.	.	.	/	/	/
CC1CN(c2ccc([N+](=O)[O-])c3cccnc23)CC(C)N1 (stereo not given)	.	.	.	.	.	.	/	/	/	697 NFkB conf=.
CC1(C)C(C(=O)N2CCN(c3ccc(Cl)cc3)CC2)C1(C)C	.	.	.	.	.	.	/	/	/
CS(=O)(=O)c1ccc(C(=O)N2CCC(C(=O)O)(c3ccccc3)CC2)cc1	.	.	.	.	.	.	/	/	/
C[C@]12CC[C@H](O)C[C@H]1CC[C@@H]1[C@@H]2CC[C@]2(C)[C@@H](C3=CC(=O)OC3)CC[C@]12O	/	.	.	101	/	75	91	73	53
C=C1C(=O)O[C@@H]2C[C@@H](C)[C@@H]3C4OC4C(=O)[C@@]3(C)[C@@H](O)[C@H]12 (stereo not given in full)	.	.	.	58	/	101	.	100	.	697 NFkB conf=.
NC(N)=N/N=C/c1ccc(N(c2ccccc2)c2ccccc2)cc1	138	.	.	61	.	97	.	100	.
CC(=O)O[C@H]1C(=O)[C@@]2(C)C([C@H](OC(=O)c3ccccc3)[C@]3(O)C[C@H](OC(=O)[C@H](O)[C@@H](NC(=O)Cc4ccccc4)c4ccccc4)C(C)=C1C3(C)C)[C@]1(OC(C)=O)CO[C@@H]1C[C@@H]2O (stereo not given in full)	93	.	.	62	.	66	62	66	42
SMILES	aSyn UTR inh	697 NFkB inh	Gli-Sufu block	Jurkat NFkB inh	KLF5 inhibitor	Mdm2 MdmX PPI	Jurkat NFkB conf	Mdm2 MdmX conf	FLuc counter	others
C[C@]12CC[C@H](O)C[C@H]1CC[C@@H]1[C@@H]2C[C@@H](O)[C@]2(C)[C@@H](C3=CC(=O)OC3)CC[C@]12O	/	.	.	98	/	73	74	73	.	697 NFkB conf=.
COC(=O)C1CN(C#N)N(c2ccc(Cl)cc2)C12c1ccccc1-c1ccccc12 (stereo not given)	112	.	.	87	.	95	60	.	/
CCN1C[C@]2(COC(=O)c3ccccc3N)CC[C@H](OC)C34[C@@H]5C[C@H]6[C@H](OC)[C@@H]5[C@](O)(C[C@@H]6OC)[C@@](O)([C@H]13)[C@@H](OC)[C@@H]42	.	.	.	.	.	.	/	/	/
COc1cc(C2c3cc4c(cc3CC3COC(=O)C32)OCO4)cc(OC)c1OC (stereo not given)	/	.	.	53	/	61	49	54	98
COc1ccc(NC2Oc3cc4c(cc3C(c3cc(OC)c(OC)c(OC)c3)C2C)OCO4)cc1 (stereo not given)	/	/	.	/	/	/	/	/	/
S=P1(Oc2ccccc2)Nc2ccccc2N1	/	/	.	/	/	/	/	/	/
C[n+]1c2ccccc2nc2ccc(NCCO)cc21	.	.	.	.	.	.	/	/	/
